Screening data (PubChem BioAssay)
Wnt act: activators of Wnt/beta-catenin signaling. Wnt/beta-catenin reporter cell assay, activator, plate reader. activation, % at 9.35 µM. hit rate 1.2% among 300,000; in the data active means activation above about 30%, passing the limit was not always enough; inconclusive means no clear call, values can overlap the other calls;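 further: 0% = neutral control wells and 100% = positive control wells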
esBAF inh: blocks esBAF chromatin remodeling in mouse ES cells; Bmi1-luciferase knock-in reporter, 24 h; 100% = twice the neutral-well signal; reporter increase, % at 12.5 µM; AID 602393; hit rate 2% among 350,000; in the data active means activation above about 40%; inconclusive means no clear call, values can overlap the other calls;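 further: 0% = median of the plate's neutral control wells and 100% = double that signal; a rise in the Bmi1 reporter signal indicates esBAF inhibition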
MITF act: increases MITF-driven TRPM1 promoter luciferase signal. SK-MEL-5 TRPM1-promoter luciferase, 24 h; % of positive control, neutral wells = 0. activation, % at 12.5 µM. hit rate 0.75% among 300,000. AID 588334;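 active means mean activation of at least 80% with every replicate also reaching 80%; inconclusive means mean reaches 80% but some replicate falls short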;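 further: 0% = neutral control wells and 100% = parthenolide positive control wells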
PAX8 reporter: PAX8 transcriptional activity inhibition | RMG-I TPO-luciferase reporter, SteadyGlo, 24 h | inhibition, % at 12.6 µM | hit rate 1.2% among 360,000;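 active means mean replicate inhibition at least 60% with every replicate also reaching 60%; inconclusive means only one of the two criteria is met; inactive means mean below 60% and not all replicates reaching 60%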;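 further: luciferase light reporting Pax8 driven TPO promoter activity; plate controls were median of neutral control wells for no effect and mitoxantrone controls for full effect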
MITF TRPM1 inh: MITF TRPM1 promoter inhibition in SK-MEL-5 cells | hit rate 0.83% among 330,000 | inhibition, % at 12.5 µM | SK-MEL-5 TRPM1 promoter luciferase, 24 h;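 active means mean inhibition across replicates of 60% or more, whatever share of single replicates reaches that level; inconclusive means some that reach 60%, reason not given; inactive means mean inhibition across replicates below 60%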
EWS-Fli inh: blocks EWS/Fli oncoprotein-driven transcription | inhibition, % at 12.6 µM | hit rate 0.67% among 350,000 | A673 NR0B1-luciferase reporter, viability-normalised;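 active means mean inhibition of at least 50% after viability correction, with every replicate also passing that limit; inconclusive means mean reaches 50% but only one of two replicates passes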;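 further: firefly luciferase signal divided by Alamar Blue viability fluorescence both relative to DMSO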
* marks the source's active call; other numbers are inactive results; ? = inconclusive; . = no result given; ! = not active in a repeat. Sampled rows, rich in hits. Any-hit rate of the full collection: about 4%.

SMILES | Wnt act | esBAF inh | MITF act | PAX8 reporter | MITF TRPM1 inh | EWS-Fli inh
O=C(N/N=C/c1sc(N2CCOCC2)nc1-c1ccccc1)c1ccccc1Cl | -1 | 6 | -6 | -7 | 9 | 1
C[C@@H]1CCCCO[C@H](CN(C)Cc2ccc(C(F)(F)F)cc2)[C@@H](C)CN([C@H](C)CO)C(=O)c2cc(NS(=O)(=O)c3cccs3)ccc2O1 | . | -11 | . | 24 | . | 5
CNC[C@H]1OCCCC[C@@H](C)Oc2ccc(NC(=O)Nc3ccccc3)cc2C(=O)N([C@H](C)CO)C[C@H]1C | . | 4 | . | -25 | . | -10
OC(c1ccc(Cl)cc1)c1ncc(-c2ccccc2F)[nH]1 (stereo unspecified) | 1 | 51* | . | -77 | . | -64
O=C(Oc1ccc(Cl)cc1)N1CCOCC1 | 0 | 16 | 1 | -28 | -1 | -11
O=C(Nc1ccccc1)Nc1ccccn1 | . | 45* | 74 | . | -72 | .
CN(C)c1ccc(/C=C/c2ccc3ccccc3[n+]2C)cc1 | -16 | -65 | -87 | -4 | 88* | .
C=C(C(=O)c1ccccc1)C(CC(=O)c1ccccc1)c1ccccc1 (stereo unspecified) | -9 | . | -50 | 102* | 48 | .
Cc1nc2ccc(NC(=O)CCC3CCCC3)cc2s1 | 3 | 50* | 73 | -73 | -74 | -96
COc1ccccc1C(=O)Nc1cccc2cccnc12 | -1 | 64* | 19 | -77 | -13 | -42
C[C@H](CO)N1C[C@H](C)[C@H](CN(C)C(=O)Nc2ccccc2)Oc2ccc(NC(=O)Nc3ccccc3)cc2CC1=O | . | -4 | . | -10 | . | -6
CCc1cc(CNC(=O)CCc2nnc(CCCc3ccccc3)o2)on1 | 43* | 57* | 89* | -214 | -96 | -101
COc1cc(/C=C/C=C2/CC/C(=C/C=C/c3ccc(O)c(OC)c3)C2=O)ccc1O | -2 | . | . | 3 | -3 | 6
C[C@@H]1CCCCO[C@H](CN(C)C(=O)Nc2cccc3ccccc23)[C@@H](C)CN([C@@H](C)CO)C(=O)c2cc(NS(=O)(=O)c3ccccc3)ccc2O1 | . | . | . | 28 | . | -4
COc1ccc2[nH]c(=O)c(CNc3cccc(C)c3)cc2c1 | . | 56* | 15 | . | -17 | .
C[C@H](CO)N1C[C@H](C)[C@H](CN(C)Cc2ccc(Oc3ccccc3)cc2)Oc2ccc(NS(=O)(=O)c3ccc(Cl)cc3)cc2C1=O | . | -2 | . | . | . | 0
O=C(C[C@@H]1CC[C@H](NC(=O)c2cccc(F)c2)[C@H](CO)O1)NCc1ccc(Oc2ccccc2)cc1 | . | -2 | . | 28 | . | 12
Clc1ccc2nnc(Cl)n2n1 | -1 | . | 6 | 21 | -3 | 7
O=S(=O)(N[C@@H]1CC[C@@H](CCn2cc(C3(O)CCCC3)nn2)O[C@@H]1CO)c1ccc(F)cc1 | . | -1 | . | 4 | . | -4
COCCN(C(=O)COC(=O)/C=C/c1ccc2ccccc2n1)c1c(N)n(Cc2ccccc2)c(=O)[nH]c1=O | 0 | 8 | -32 | 64* | 36 | .
COC(=O)c1c(C)[nH]c(C(=O)C(C)OC(=O)C2CC(=O)N(CCc3ccccc3)C2)c1C (stereo unspecified) | 50* | -5 | -7 | 1 | 8 | -5
CCC(C(=O)Nc1cc(C(=O)Nc2cc(C)ccn2)ccc1Cl)c1ccccc1 (stereo unspecified) | 1 | . | 3 | 69* | -3 | -4
C[C@@H]1CN([C@H](C)CO)C(=O)c2cc(NS(=O)(=O)c3ccc(Cl)cc3)ccc2O[C@@H](C)CCCCO[C@@H]1CN(C)Cc1ccccc1 | . | -17 | . | 112* | . | 8
COC(=O)/C(=C\C(=O)c1ccccc1)Nc1ccc(OC)cc1 | 29 | . | . | -65 | -19 | -19
O=C(NC1CCCCC1)c1cc(-c2ccco2)on1 | 26 | 5 | 24 | . | -31 | -20
Cc1cccc(S(=O)(=O)N2[C@@H]3CNC[C@H]2C3c2ccc(-c3ccccc3C)cc2)c1 (stereo partly specified) | . | . | . | 11 | . | 59*!
COc1ccc(Nc2nc(-c3ccc(OC)cc3)c(CCC(=O)O)s2)cc1 | 2 | -7 | -2 | -6 | 4 | 8
CO[C@H]1CN(C)C(=O)c2cc(NC(C)=O)ccc2OC[C@H](C)N(C(=O)c2ccc(F)cc2)C[C@H]1C | . | -1 | . | . | . | -7
COc1ccc(-c2coc3cc(O)ccc3c2=O)cc1OC | . | 59* | 39 | . | -36 | .
O=C(NCC1CC1)[C@H]1[C@H](CO)[C@H]2Cn3c(cccc3=O)[C@@H]1N2C(=O)c1cccnc1 | . | 1 | . | . | . | 0
